Measured values taken from PubChem BioAssay (Tox21).
Results filed as inconclusive are left out. Calls of active or inactive are those of the source. Unless noted, the call rests on the fitted dose curve; in most records, active means well fitted curve in the direction sought with a large enough effect in the repeat runs; inconclusive means weak or mixed curves; inactive means no such curve, though single readings can be large; an effect the other way counts as inactive or inconclusive.

How the values were obtained:
[1] = target: Estrogen receptor beta (Homo sapiens) (UniProt Q92731); assay: qHTS assay to identify small molecule agonists of the estrogen receptor beta (ER-beta) signaling pathway (AID 1259377; active means well fitted activation curve with a large enough effect in the signal ratio in the repeat runs, not every such curve was filed as active; the % refers to the signal ratio)
Summary of the method: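 Measured by fluorescence intensity from a B/G FRET beta-lactamase substrate (2 h, room temperature) in ER-beta-UAS-bla HEK293T cells treated with DMSO-dissolved compounds for 16 hr at 37C and 5% CO2.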

[2] = target: Estrogen receptor beta (Homo sapiens) (UniProt Q92731); assay: qHTS assay to identify small molecule antagonists of the estrogen receptor beta (ER-beta) signaling pathway (AID 1259378; active means well fitted inhibition curve with a large enough effect in the signal ratio in the repeat runs, not every such curve was filed as active; the % refers to the signal ratio)
Summary of the method: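 ER-beta-UAS-bla HEK293T cells in 2% charcoal-stripped FBS medium treated with compound plus 1nM final 17-beta-estradiol for 16 hr at 37C. Beta-lactamase reporter read by FRET substrate fluorescence after 2 hours at room temperature.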

[3] = qHTS assay to identify small molecule agonists of the androgen receptor (AR) signaling pathway in the presence of an antagonist - cell viability counter screen (AID 1259379);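 further: MDA-kb2 human breast cancer cells carrying an MMTV luciferase reporter; series mostly up to about 92 µM; nearly all actives have a fitted effect of over 25% in size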
Summary of the method: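 Nilutamide-containing (3.0uM final) MDA-kb2 cultures, 3,000 cells/well, were treated with compounds across 15 concentrations. After 16 hr at 37C with no CO2, cell viability was determined by CellTiter-Fluor fluorescence in the luciferase assay wells.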

[4] = qHTS assay to identify small molecule agonists of the estrogen receptor beta (ER-beta) signaling pathway - cell viability counter screen (AID 1259380); further: nearly all actives have a fitted effect of over 30% in size
Summary of the method: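 Steps: plate ER-beta-UAS-bla HEK293T cells, rest 6 hr; add compounds in DMSO; incubate 16 hr at 37C, 5% CO2; add FRET substrate 2 hr; add CellTiter-Glo, wait 30 min at room temperature; read luminescence.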

[5] = target: Androgen receptor (Homo sapiens) (UniProt P10275); assay: qHTS assay to identify small molecule agonists of the androgen receptor (AR) signaling pathway in the presence of an antagonist (AID 1259381; calls by dose curve; further: nearly all actives have a fitted effect of over 15% in size)
Summary of the method: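 Reporter-gene luminescence from MDA-kb2 cells exposed 16hr at 37C (0% CO2) to 15-point compound titrations with 3.0uM final nilutamide as AR antagonist.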

[6] = qHTS assay to identify small molecule antagonists of the estrogen receptor beta (ER-beta) signaling pathway - cell viability counter screen (AID 1259382); further: series mostly up to about 92 µM; nearly all actives have a fitted effect of over 55% in size
Summary of the method: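 Viability is scored by CellTiter-Glo luminescence (30 min, room temperature) in ER-beta-UAS-bla HEK293T wells already read for reporter fluorescence. Compound exposure lasts 16 hr at 37C alongside 1nM 17-beta-estradiol in charcoal-stripped serum medium.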

[7] = qHTS assay to identify small molecule agonists or antagonists of the thyroid stimulating hormone receptor (TSHR) signaling pathway - wild type cell line counter screen (AID 1259384; calls by dose curve)
Summary of the method: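 Wild-type Hek293 cells, 800/well, 18 h at 37C, then compound with Ro20-1724 for 30 min RT. cAMP by HTRF (cAMP-d2/anti-cAMP cryptate), 1 h RT, fluorescence read. 15 concentrations, triplicates.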

[8] = target: Thyrotropin receptor (Homo sapiens) (UniProt P16473); assay: qHTS assay to identify small molecule antagonists of the thyroid stimulating hormone receptor (TSHR) signaling pathway (AID 1259385; calls by dose curve; further: nearly all actives have a fitted effect of over 20% in size)
Summary of the method: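 TSHR-HEK293 cells (800/well) plated 18 h, then compounds with Ro20-1724 and TSH at 1.5 ng/mL final, 30 min at room temperature. cAMP quantified by HTRF (cAMP-d2/anti-cAMP-cryptate, 1 h); 15 concentrations in triplicate.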

[9] = qHTS assay to identify small molecule agonists of the estrogen receptor alpha (ER-alpha) signaling pathway in the presence of an antagonist - cell viability counter screen (AID 1259386);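 further: series mostly up to about 92 µM; cells exposed to compounds for 22 h at 37 °C before the viability read; nearly all actives have a fitted effect of over 30% in size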
Summary of the method: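 In this counter screen, compound effects on VM7Luc4E2 viability were tested in the presence of the antagonist ICI-182,780 at 10.0nM final. Compounds were dosed at 15 concentrations, exposure lasted 22hr, and the CellTiter-Fluor signal was read.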

[10] = target: Estrogen receptor (Homo sapiens) (UniProt P03372); assay: qHTS assay to identify small molecule agonists of the estrogen receptor alpha (ER-alpha) signaling pathway in the presence of an antagonist (AID 1259383; calls by dose curve; further: top concentration of the series differs between compounds; nearly all actives have a fitted effect of over 15% in size)
Summary of the method: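 Readout was ERE-driven luciferase luminescence in VM7Luc4E2 cells, which express full-length ER-alpha endogenously. Compounds were tested at 15 concentrations for 22hr alongside 10.0nM ICI-182,780 (final concentration).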

Measured: Potency

Estrogen receptor (Homo sapiens), sequence (P03372 whole entry, looked up): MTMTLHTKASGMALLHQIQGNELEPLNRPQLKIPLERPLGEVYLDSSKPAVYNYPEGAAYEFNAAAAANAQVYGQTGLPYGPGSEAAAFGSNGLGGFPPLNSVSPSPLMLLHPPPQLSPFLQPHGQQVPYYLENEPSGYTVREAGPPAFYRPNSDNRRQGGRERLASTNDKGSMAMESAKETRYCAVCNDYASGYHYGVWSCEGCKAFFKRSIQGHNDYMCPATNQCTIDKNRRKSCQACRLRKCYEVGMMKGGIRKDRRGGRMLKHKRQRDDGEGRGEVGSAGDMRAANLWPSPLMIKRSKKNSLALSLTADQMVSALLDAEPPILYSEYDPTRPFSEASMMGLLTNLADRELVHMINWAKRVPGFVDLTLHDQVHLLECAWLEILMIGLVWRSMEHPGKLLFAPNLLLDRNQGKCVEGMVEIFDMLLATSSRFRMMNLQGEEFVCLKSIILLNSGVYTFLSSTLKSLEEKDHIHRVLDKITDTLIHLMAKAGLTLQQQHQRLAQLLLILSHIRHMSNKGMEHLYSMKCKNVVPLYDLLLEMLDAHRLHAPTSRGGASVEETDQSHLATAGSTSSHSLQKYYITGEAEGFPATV
Thyrotropin receptor (Homo sapiens), sequence (P16473 whole entry, looked up): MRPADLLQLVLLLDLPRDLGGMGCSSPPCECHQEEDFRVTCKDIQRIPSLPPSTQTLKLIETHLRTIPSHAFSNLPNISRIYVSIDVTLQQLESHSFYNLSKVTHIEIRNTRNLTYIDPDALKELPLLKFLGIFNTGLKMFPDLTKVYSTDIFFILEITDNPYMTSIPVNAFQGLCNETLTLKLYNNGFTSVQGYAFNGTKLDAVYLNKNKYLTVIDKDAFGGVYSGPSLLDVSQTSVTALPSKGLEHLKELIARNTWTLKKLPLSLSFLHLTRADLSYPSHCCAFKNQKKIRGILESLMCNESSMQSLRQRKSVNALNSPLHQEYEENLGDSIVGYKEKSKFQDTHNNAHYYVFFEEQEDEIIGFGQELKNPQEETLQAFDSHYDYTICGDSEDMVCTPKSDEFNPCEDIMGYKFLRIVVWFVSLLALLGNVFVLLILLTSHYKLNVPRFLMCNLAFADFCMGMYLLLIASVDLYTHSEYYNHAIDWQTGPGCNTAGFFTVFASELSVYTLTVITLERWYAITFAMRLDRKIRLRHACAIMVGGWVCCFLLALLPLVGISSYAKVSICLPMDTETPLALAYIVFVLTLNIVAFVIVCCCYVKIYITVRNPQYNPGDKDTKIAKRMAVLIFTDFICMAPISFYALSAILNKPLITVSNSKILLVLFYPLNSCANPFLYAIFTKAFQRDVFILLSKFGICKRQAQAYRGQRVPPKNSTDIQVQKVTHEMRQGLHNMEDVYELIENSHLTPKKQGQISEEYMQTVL
Estrogen receptor beta (Homo sapiens), sequence (Q92731 whole entry, looked up): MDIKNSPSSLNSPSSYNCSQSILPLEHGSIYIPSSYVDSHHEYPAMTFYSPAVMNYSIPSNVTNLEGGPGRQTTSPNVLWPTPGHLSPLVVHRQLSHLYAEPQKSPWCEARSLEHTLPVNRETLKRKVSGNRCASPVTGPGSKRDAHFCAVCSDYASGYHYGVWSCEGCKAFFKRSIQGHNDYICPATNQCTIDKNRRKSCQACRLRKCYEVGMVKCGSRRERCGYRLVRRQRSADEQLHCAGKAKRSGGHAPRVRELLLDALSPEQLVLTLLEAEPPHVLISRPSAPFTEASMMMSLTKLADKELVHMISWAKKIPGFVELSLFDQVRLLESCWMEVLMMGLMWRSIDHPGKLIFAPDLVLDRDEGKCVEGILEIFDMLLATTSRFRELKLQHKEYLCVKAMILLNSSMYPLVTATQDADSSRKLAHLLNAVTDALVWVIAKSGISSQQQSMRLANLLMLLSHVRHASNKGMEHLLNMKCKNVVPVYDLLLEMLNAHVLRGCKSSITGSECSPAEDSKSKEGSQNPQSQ
Androgen receptor (Homo sapiens), sequence (P10275 whole entry, looked up): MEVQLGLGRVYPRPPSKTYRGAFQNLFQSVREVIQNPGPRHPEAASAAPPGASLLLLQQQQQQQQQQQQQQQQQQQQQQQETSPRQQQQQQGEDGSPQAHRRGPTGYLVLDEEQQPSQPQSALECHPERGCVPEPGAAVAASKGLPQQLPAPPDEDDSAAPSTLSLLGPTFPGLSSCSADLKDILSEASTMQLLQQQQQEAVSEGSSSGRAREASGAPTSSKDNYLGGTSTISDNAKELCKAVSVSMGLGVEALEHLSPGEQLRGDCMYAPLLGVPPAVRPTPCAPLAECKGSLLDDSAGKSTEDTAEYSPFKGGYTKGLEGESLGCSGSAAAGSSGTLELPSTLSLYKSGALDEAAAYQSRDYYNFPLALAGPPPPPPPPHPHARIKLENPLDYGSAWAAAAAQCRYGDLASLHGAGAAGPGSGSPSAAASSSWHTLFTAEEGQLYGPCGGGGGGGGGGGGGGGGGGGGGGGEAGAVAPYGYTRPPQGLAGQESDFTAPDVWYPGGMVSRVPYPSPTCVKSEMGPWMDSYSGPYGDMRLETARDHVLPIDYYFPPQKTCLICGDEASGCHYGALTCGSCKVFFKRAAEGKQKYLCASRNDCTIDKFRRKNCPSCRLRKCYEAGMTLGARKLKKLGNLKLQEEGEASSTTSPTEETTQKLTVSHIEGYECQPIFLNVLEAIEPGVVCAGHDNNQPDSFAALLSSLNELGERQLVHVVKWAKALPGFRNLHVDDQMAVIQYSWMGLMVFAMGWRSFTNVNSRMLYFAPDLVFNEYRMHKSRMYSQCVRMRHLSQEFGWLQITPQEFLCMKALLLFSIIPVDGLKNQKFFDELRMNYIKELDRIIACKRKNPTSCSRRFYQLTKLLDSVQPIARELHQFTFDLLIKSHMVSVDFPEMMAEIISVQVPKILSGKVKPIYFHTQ

O=C(O)CCSCCC(=O)O
not listed: [10]
inactive: all other assays above

CCC(C(=O)NC(=O)NC(C)=O)c1ccccc1 (stereo unspecified)
not listed: [5]
inactive: all other assays above

CCCCCCCCCC[N+](C)(C)[O-]
not listed: [7] | [8] | [10]
inactive: all other assays above

O=C(CO)[C@@H](O)[C@H](O)[C@@H](O)CO
not listed: [5]
inactive: all other assays above

CCCCN(CCC(=O)OCC)C(C)=O
not listed: [5]
inactive: all other assays above

Cc1ccc(-c2ccccc2C#N)cc1
not listed: [10]
inactive: all other assays above

CC1CCC(CO)CC1 (stereo unspecified)
inactive: all assays above

CCCCCCCC1CCCC1=O (stereo unspecified)
not listed: [10]
inactive: all other assays above

CC(=O)c1ccc2ccccc2c1
not listed: [5]
inactive: all other assays above

C=C(C)C(=O)OCC(O)CO (stereo unspecified)
not listed: [10]
inactive: all other assays above

CC(C)C1CCC(O)CC1 (stereo unspecified)
not listed: [10]
inactive: all other assays above

CN1CCC(=C2c3ccccc3CCc3cccnc32)CC1
not listed: [5] | [9]
inactive: all other assays above

O=Cc1cccc(Br)c1
not listed: [5] | [10]
inactive: all other assays above

C=COCC1CCC(COC=C)CC1 (stereo unspecified)
not listed: [5] | [7]
inactive: all other assays above

C=COC(=O)C(C)(CC)CCC(C)C (stereo unspecified)
not listed: [5] | [7] | [8]
inactive: all other assays above

CC(=O)OCC(=O)[C@@]1(O)[C@H](C)C[C@H]2[C@@H]3CCC4=CC(=O)C=C[C@]4(C)[C@@]3(F)[C@@H](O)C[C@@]21C
not listed: [5] | [10]
inactive: all other assays above

CN1C(C)(C)CC(O)CC1(C)C
not listed: [5] | [10]
inactive: all other assays above

CCCCc1ccc2c(n1)[C@@H](c1ccc(OC)cc1C[C@H](C)C(=O)O)[C@H](C(=O)O)[C@H]2c1ccc2c(c1)OCO2
not listed: [5] | [10]
inactive: all other assays above

NC(=O)N1c2ccccc2CC(=O)c2ccccc21
not listed: [5] | [10]
inactive: all other assays above

CCNS(=O)(=O)c1ccc(C)cc1
not listed: [5] | [7] | [8]
inactive: all other assays above

Clc1cc(Cl)cc(Cl)c1
not listed: [5] | [7]
inactive: all other assays above

CCOCC(C)O (stereo unspecified)
not listed: [5]
inactive: all other assays above

CC(C)C(=O)OC(=O)C(C)C
not listed: [5] | [10]
inactive: all other assays above

CC(C#N)(CCC(=O)O)N=NC(C)(C#N)CCC(=O)O (stereo unspecified)
not listed: [5] | [10]
inactive: all other assays above

CC(N)C12CC3CC(CC(C3)C1)C2 (stereo unspecified)
not listed: [5] | [10]
inactive: all other assays above

CC1OC1C1CCC2(C)OC2C1 (stereo unspecified)
not listed: [5]
inactive: all other assays above

CCCCCCC1CCC(=O)O1 (stereo unspecified)
not listed: [5] | [10]
inactive: all other assays above
